Measurements as given in PubChem BioAssay (EPA / NIEHS).
Where “and” joins values, the source holds several entries; their conditions need not be identical. Equal values may be shown once. Records with an inconclusive call do not appear. Some structures have more than one record in an assay (separate samples or runs), and their calls can disagree. Calls of active or inactive are those of the source. The calls were made as follows: active = hit-call score of the fitted dose curve at least 0.9, where 1 is the maximum; inconclusive = response in the unintended direction; inactive = score below 0.9.

Experiments:
[1] = TOX21_p53_BLA_p3_viability: Viability Assessment in the Tox21 HCT-116 p53 Agonism Beta-lactamase Assay, Phase 3 (AID 2283593);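 also: cells exposed to compound for 16 h before reading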
Outline: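 Cellular ATP was quantified by CellTiter-Glo luminescence, read after 30 min at room temperature. Beforehand, HCT116 cells (4000/well) received compound 5 h post-seeding, 217-fold diluted from DMSO, then incubated 16 h at 37C.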

[2] = target: Cellular tumor antigen p53 (Homo sapiens) (UniProt P04637); test: TOX21_p53_BLA_p3_ratio: Tox21 HCT-116 p53 Agonism Beta-lactamase Assay, Ratio, Phase 3 (AID 2283596)
Outline: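 Cells were seeded at 4000/well, rested 5 h at 37C, then dosed with DMSO compound solutions (217-fold dilution) for 16 h. CCF4-AM substrate was loaded for 2 h at room temperature, and the 460/530 nm emission ratio was fitted for gain of signal versus DMSO.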

[3] = TOX21_p53_BLA_p4_viability: Viability Assessment in the Tox21 HCT-116 p53 Agonism Beta-lactamase Assay, Phase 4 (AID 2283597);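 also: hits lower the luminescence signal meaning cytotoxicity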
Outline: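 In this multiplexed secondary endpoint, HCT116 cells (4000 per well, compound at 5 h, 16 h treatment) received CellTiter-Glo after the beta-lactamase read. Luminescence after 30 min RT reflects ATP, and falling signal marks cytotoxicity.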

[4] = target: Cellular tumor antigen p53 (Homo sapiens) (UniProt P04637); test: TOX21_p53_BLA_p5_ratio: Tox21 HCT-116 p53 Agonism Beta-lactamase Assay, Ratio, Phase 5 (AID 2283599)
Outline: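 Beta-lactamase reporter ratio (blue 460 nm over green 530 nm, 405 nm excitation) after 2 h CCF4-AM loading, in HCT-116 cells exposed 16 h at 37 C to compounds pinned at 217-fold dilution. Increases relative to DMSO baseline scored.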

[5] = TOX21_p53_BLA_p5_viability: Viability Assessment in the Tox21 HCT-116 p53 Agonism Beta-lactamase Assay, Phase 5 (AID 2283600)
Outline: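 Here cell health was gauged by ATP levels in wells holding 4000 cells, each treated 16 h with DMSO-delivered compounds at 217-fold dilution; reduced luminescence marked toxicity.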

[6] = target: Cellular tumor antigen p53 (Homo sapiens) (UniProt P04637); test: TOX21_p53_BLA_p4_ratio: Tox21 HCT-116 p53 Agonism Beta-lactamase Assay, Ratio, Phase 4 (AID 2283601)
Outline: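 Signal is the blue/green (460nm/530nm) ratio of cleaved versus uncleaved CCF4-AM substrate, read after 2 h substrate loading. Cells were HCT116 carrying the p53-responsive beta-lactamase reporter, dosed 16 h at 37C, 5% CO2; CellTiter-Glo measured in parallel.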

[7] = Tanguay_ZF_120hpf_MORT_legacy: (Legacy) Oregon State University Tanguay Lab 120 Hour Post-fertilization zebrafish Assay for Mortality (AID 2283633);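 as to AC50: fitted as increase in binary mortality versus DMSO negative control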
Outline: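 Single dechorionated Tropical 5D embryos were held with test chemical (0.64% DMSO final) from 6 to 120 hpf at 28C under foil. Deaths at 24 or 120 hpf were recorded as binary calls, analysed for increase over DMSO controls.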

[8] = Tanguay_ZF_120hpf_YSE_legacy: (Legacy) Oregon State University Tanguay Lab 120 Hour Post-fertilization zebrafish Assay for Yolk Sac Edema (AID 2283634);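 as to AC50: actives raise the incidence of yolk sac edema above the DMSO baseline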
Outline: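 Single dechorionated embryos were held in sealed plates at 28C with test chemical (0.64% DMSO final) from 6 hpf until 120 hpf. Edema of the yolk sac was then recorded as a binary endpoint; non-mortality endpoints were skipped for dead embryos.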

[9] = Tanguay_ZF_120hpf_AXIS_legacy: (Legacy) Oregon State University Tanguay Lab 120 Hour Post-fertilization zebrafish Assay for Body Axis Malformation (AID 2283635);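 as to AC50: potency for an increased fraction of larvae scored with body axis malformation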
Outline: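 Each dechorionated embryo was exposed alone from 6 hpf, with DMSO at 0.64% (vol/vol) and trimethyltin chloride 5 uM as positive control. Axis malformation was recorded at 120 hpf unless the embryo had died.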

[10] = Tanguay_ZF_120hpf_EYE_legacy: (Legacy) Oregon State University Tanguay Lab 120 Hour Post-fertilization zebrafish Assay for Eye Malformation (AID 2283636);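 also: binary presence or absence of eye malformation scored by brightfield in 120 hpf larvae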
Outline: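 Binary brightfield scoring of eye defects at 120 hpf after static exposure from 6 hpf of single pronase-dechorionated wild-type embryos (28C, 0.64% DMSO). Non-mortality endpoints omitted where embryos died; fit vs DMSO.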

Measured: AC50

Sequence of Cellular tumor antigen p53 (Homo sapiens) (P04637 whole entry, looked up): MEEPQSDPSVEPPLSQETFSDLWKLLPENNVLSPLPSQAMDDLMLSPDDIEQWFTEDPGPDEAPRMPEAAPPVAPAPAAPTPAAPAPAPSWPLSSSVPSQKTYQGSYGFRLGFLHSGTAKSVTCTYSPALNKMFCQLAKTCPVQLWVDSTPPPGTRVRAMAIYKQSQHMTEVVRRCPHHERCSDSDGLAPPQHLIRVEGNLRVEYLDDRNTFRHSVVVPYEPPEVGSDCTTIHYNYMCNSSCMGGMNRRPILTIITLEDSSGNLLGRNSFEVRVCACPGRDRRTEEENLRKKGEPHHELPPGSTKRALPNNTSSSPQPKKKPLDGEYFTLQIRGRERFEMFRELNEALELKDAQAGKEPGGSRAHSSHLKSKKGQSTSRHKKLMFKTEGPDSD

CO/C=C(/C(=O)OC)c1ccccc1COc1cccc(C(F)(F)F)n1
active: [2] 6.17 µM | [4] 4.18 µM | [6] 5.53 µM | [8] 4.88 µM | [9] 6.06 µM | [10] 3.83 µM
inactive: [1] | [3] | [5] | [7]

CC(C)C(=O)OCC(C)(C)C(OC(=O)C(C)C)C(C)C (stereo not given)
active: [1] 46.4 µM | [7] 26.2 µM
inactive: [2] | [3] | [4] | [5] | [6] | [8] | [9] | [10]

ClC(Cl)=C(c1ccc(Cl)cc1)c1ccc(Cl)cc1
inactive: [1] | [2] | [3] | [4] | [5] | [6] | [7] | [8] | [9] | [10]
active: [1] 58.4 µM

CCC(C)(c1ccc(O)cc1)c1ccc(O)cc1
inactive: [1] | [3] | [4] | [5]
active: [2] 86.3 µM and 76.2 µM | [3] 77.1 µM | [4] 75.7 µM | [6] 84.6 µM and 82.3 µM | [7] 36.9 µM | [8] 41 µM | [9] 46.9 µM | [10] 46.2 µM

CCCCCCCCCc1ccc(O)cc1
inactive: [1] | [3] | [4] | [5] | [6] | [7] | [8] | [10]

O=S(=O)(O)C(F)(F)C(F)(F)C(F)(F)C(F)(F)C(F)(F)C(F)(F)F
inactive: [1] | [2] | [3] | [4] | [7] | [8] | [9] | [10]

Cc1cc(-c2ccc(N)c(C)c2)ccc1N
inactive: [2] | [3] | [4] | [5] | [6] | [7] | [8] | [9] | [10]
active: [6] 70.7 µM

Clc1ccc(C(Cl)(Cl)Cl)cc1
inactive: [1] | [2] | [4] | [6] | [7] | [8] | [9] | [10]

Nn1cnnc1
inactive: [1] | [2] | [3] | [6] | [7] | [8] | [9] | [10]

COc1ccc(O)c(C(C)(C)C)c1
inactive: [1] | [2] | [3] | [4] | [6] | [7] | [8] | [9] | [10]
active: [6] 86.1 µM

Cc1ccccc1O
inactive: [2] | [3] | [4] | [6] | [7] | [8] | [10]

O=C(O)C(F)(F)C(F)(F)C(F)(F)C(F)(F)C(F)(F)F
inactive: [2] | [4] | [6] | [7] | [8] | [9] | [10]

CCCCCCOC(=O)c1ccccc1C(=O)OCCCCCC
inactive: [1] | [4] | [5] | [6] | [7] | [8] | [10]

CCOCCOC(C)=O
inactive: [1] | [2] | [3] | [4] | [5] | [6] | [8] | [9]

CCCN(CCC)N=O
inactive: [1] | [2] | [3] | [4] | [6] | [7] | [8] | [9] | [10]

ClC1=C(Cl)[C@]2(Cl)[C@@H]3[C@@H]4C[C@@H]([C@H]5O[C@@H]45)[C@@H]3[C@@]1(Cl)C2(Cl)Cl
inactive: [2] | [3] | [4] | [5] | [6] | [7] | [8] | [10]

C=CC(N)=O
inactive: [1] | [2] | [4] | [5] | [6] | [7] | [8] | [9] | [10]

Cc1cccc(C)c1N
inactive: [2] | [3] | [4] | [6] | [7] | [8] | [9] | [10]

N#Cc1ccc(N(CC(N)=O)CC(F)(F)F)cc1C(F)(F)F
inactive: [3] | [4] | [5] | [7] | [8] | [9] | [10]

Cc1cc(O)ccc1Cl
inactive: [1] | [2] | [3] | [4] | [5] | [6] | [7] | [9] | [10]

C1CC2OC2CC1C1CO1 (stereo not given)
inactive: [2] | [3] | [5] | [6] | [7] | [10]

Cc1ccccc1[N+](=O)[O-]
inactive: [1] | [2] | [3] | [4] | [5] | [6] | [8] | [9] | [10]

Cc1cc2c3c(c1)C(c1ccccc1)=N[C@@H](NC(=O)c1ccncc1)C(=O)N3CC2
inactive: [6] | [7] | [8] | [9] | [10]

CN(C)c1nc(=O)n(C2CCCCC2)c(=O)n1C
inactive: [7] | [8] | [9] | [10]

O=C(NC(=O)c1cc(F)c(F)cc1Cl)Nc1cc(F)ccc1N1CCC(C(=O)O)CC1
inactive: [1] | [2] | [3] | [6] | [7] | [8] | [9] | [10]

CCOP(=S)(OCC)SCSC(C)(C)C
inactive: [6] | [7] | [8] | [10]

CCNc1nc(NC(C)C)nc(SC)n1
inactive: [7] | [8] | [9] | [10]

c1ccc(-c2ccccc2)cc1
inactive: [1] | [2] | [4] | [5] | [6] | [7] | [8] | [9] | [10]

CC#Cc1cc(C)nc(Nc2ccccc2)n1
inactive: [1] | [3] | [5] | [6] | [7] | [8] | [10]

Oc1ccc(Cl)cc1Cl
inactive: [1] | [2] | [3] | [4] | [5] | [6] | [7] | [9] | [10]

CCSC(=O)N(CC)C1CCCCC1
inactive: [7] | [8] | [9]

CCC(C)(CC)c1cc(NC(=O)c2c(OC)cccc2OC)on1
inactive: [7] | [8] | [9] | [10]

CCCCCCCCOC(=O)c1ccccc1C(=O)OCCCCCCCC
inactive: [1] | [2] | [4] | [5] | [6] | [7] | [8] | [9] | [10]

O=S(=O)(O)C(F)(F)C(F)(F)C(F)(F)C(F)(F)F
inactive: [1] | [2] | [3] | [4] | [5] | [6] | [7] | [9] | [10]

CC1=C2C[C@H]3[C@@H](CC=C4C[C@@H](O)CC[C@@]43C)[C@@H]2CC[C@]12O[C@@H]1C[C@H](C)CN[C@H]1[C@H]2C
active: [8] 17.2 µM | [9] 0.33 µM
inactive: [1] | [2] | [4] | [5] | [6] | [7] | [10]

Cc1ccccc1CO[C@@H]1C[C@@]2(C(C)C)CC[C@]1(C)O2
inactive: [8] | [9] | [10]

O=NN(c1ccccc1)c1ccccc1
inactive: [2] | [3] | [4] | [5] | [6] | [7] | [8] | [9] | [10]
